The structures appear in SMILES notation. Calls of active or inactive are those of the source. Unless noted, no rule for the calls is given here.

Assay [1] is described as follows: HepG2 liver cancer cell viability effects, profiling panel, resazurin fluorescence, 24 h, PK04 Diversity Set (AID 1172). The settings on record: higher = more signal. Background: Resazurin is reduced to fluorescent resorufin, in cell work by metabolically active cells.
Assay [2] can be described thus: basal S. cerevisiae growth modulation, no modifier, primary screen, OD600, strain BY4716, 24 h, basal condition (AID 1173). The settings on record: OD600, 24 h, higher = more signal, called active from +8 up or from −8 down.
Assay [3] is described as follows: MM1S myeloma cell viability, profiling panel, resazurin fluorescence, basal, 24 h, PK04 Diversity Set (AID 1174).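 Also: MM1S multiple myeloma cell line.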 The settings on record: higher = more signal, called active from +8 up or from −8 down.
In assay [4] the target is Dihydroorotate dehydrogenase (quinone), mitochondrial (Plasmodium falciparum (isolate 3D7)) (UniProt Q08210). The assay is described as follows: PfDHODH enzyme inhibitors, primary screen, biochemical, C-terminal His tag, absorbance 600 nm (AID 1175).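 Also: recombinant parasite enzyme with a five histidine tag at its C terminus.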 The conditions noted are these: DCIP absorbance 600 nm, higher = more signal, called active from +8 up or from −8 down.
The nature of assay [5]: P. aeruginosa biofilm formation inhibitors, primary screen, strain PAO1, LB-PBS medium, absorbance 600 nm (AID 1176). The conditions noted are these: P. aeruginosa PAO1 growth/biofilm, A600, 12 h; higher = more signal.
A short description of assay [6]: S. cerevisiae RM11-1a growth modifiers, primary screen, strain RM11-1a, OD600, basal, 24 h (AID 1177).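 Also: cultures grown under basal conditions with no added stressor.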 The settings on record: OD600, 24 h, higher = more signal, called active from +8 up or from −8 down.
Assay [7] is described as follows: E. coli acrAB mutant growth effects, primary screen, E. coli filamentation inducers, strain DRC39, OD650, 24 h (AID 1178).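 Also: growth measured as culture turbidity by optical density at 650 nm.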 The settings on record: higher = more signal, called active from +8 up or from −8 down.
Assay [8] can be described thus: E. coli acrAB mutant growth effects, primary screen, E. coli filamentation inducers, strain DRC39, OD650, 48 h (AID 1179).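 Also: screen aims at cell division blockers that make cells filament.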 The settings on record: E. coli DRC39 delta-acrAB growth, higher = more signal, called active from +8 up or from −8 down.
Assay [9] is described as follows: RPMI8226 myeloma cell viability, profiling panel, resazurin fluorescence, basal, 24 h, PK04 Diversity Set (AID 1180).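 Also: RPMI8826 multiple myeloma cell line at 5000 cells per well.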 The conditions noted are these: higher = more signal.
The target of assay [10] is E3 ubiquitin-protein ligase XIAP (Homo sapiens) (UniProt P98170). The assay can be described thus: XIAP binders, primary screen, biophysical, small-molecule microarray, fluorescence 635 nm (AID 1181).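 Also: score merges 667 nm emission and signal to noise over triplicate slides.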 The settings on record: small-molecule microarray binding, higher = more signal.
The subject of assay [11] is XIP peptide (Xip251-270) binding. The assay can be described thus: small-molecule binders of XIP peptide, primary screen, biochemical, small-molecule microarray, fluorescence 635/667 nm, 0.1 µg/mL protein (AID 1182). The settings on record: fluorescent protein binding, 635 nm, higher = more signal, called active from +8 up or from −8 down.
A further assay relates to XIP peptide (Xip251-270). The assay can be described thus: small-molecule binders of XIP peptide, primary screen, biochemical, small-molecule microarray, fluorescence 635/667 nm, 0.5 µg/mL protein (AID 1183). The settings on record: small-molecule microarray binding, fluorescence 635 nm; higher = more signal.
Assay [12] is described as follows: Plasmodium falciparum growth inhibition, primary screen, strain 3D7, DAPI fluorescence, 100 nL (AID 1184).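 Also: parasites grown inside human red blood cells in medium with human serum.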 The settings on record: P. falciparum 3D7 growth, 3 d, higher = more signal.
Assay [13] addresses Homeobox protein Hox-A13 (Mus musculus) (UniProt Q62424). The assay can be described thus: inhibitors of HoxA13-DNA binding, primary screen, biochemical, fluorescence polarization, labeled oligonucleotide (AID 1185). The settings on record: 15 min, higher = more signal, called active from +8 up or from −8 down. Background: Fluorescence polarisation rises when a labelled molecule tumbles more slowly, as on binding a larger partner.

Assay [14] is described as follows: inhibitors of hydroxyurea-induced Chk1 phosphorylation, primary screen, imaging, HeLa, phospho-Chk1 antibody, percent positive cells (AID 1186). The settings on record: hydroxyurea-induced phospho-Chk1 immunofluorescence imaging, higher = more signal.
Assay [15] is described as follows: inhibitors of hydroxyurea-induced Chk1 phosphorylation, primary screen, imaging, HeLa, phospho-Chk1 nuclear intensity (AID 1187). The conditions noted are these: hydroxyurea-induced phospho-Chk1 immunofluorescence imaging, higher = more signal.

E3 ubiquitin-protein ligase XIAP (Homo sapiens), sequence (P98170 whole entry, looked up): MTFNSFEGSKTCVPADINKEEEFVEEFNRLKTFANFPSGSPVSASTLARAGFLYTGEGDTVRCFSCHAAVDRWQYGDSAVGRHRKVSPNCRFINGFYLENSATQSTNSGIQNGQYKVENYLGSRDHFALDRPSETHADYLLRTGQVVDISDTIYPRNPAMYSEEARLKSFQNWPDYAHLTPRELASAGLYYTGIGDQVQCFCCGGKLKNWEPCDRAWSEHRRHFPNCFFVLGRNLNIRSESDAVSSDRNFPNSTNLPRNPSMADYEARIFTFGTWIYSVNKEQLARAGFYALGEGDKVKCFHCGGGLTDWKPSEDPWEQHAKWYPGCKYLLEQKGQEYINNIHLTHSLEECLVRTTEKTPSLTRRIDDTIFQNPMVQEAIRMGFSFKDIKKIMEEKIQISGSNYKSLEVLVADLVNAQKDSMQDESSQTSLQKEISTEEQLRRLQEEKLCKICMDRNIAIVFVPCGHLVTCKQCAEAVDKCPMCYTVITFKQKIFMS
Dihydroorotate dehydrogenase (quinone), mitochondrial (Plasmodium falciparum (isolate 3D7)), sequence (Q08210 whole entry, looked up): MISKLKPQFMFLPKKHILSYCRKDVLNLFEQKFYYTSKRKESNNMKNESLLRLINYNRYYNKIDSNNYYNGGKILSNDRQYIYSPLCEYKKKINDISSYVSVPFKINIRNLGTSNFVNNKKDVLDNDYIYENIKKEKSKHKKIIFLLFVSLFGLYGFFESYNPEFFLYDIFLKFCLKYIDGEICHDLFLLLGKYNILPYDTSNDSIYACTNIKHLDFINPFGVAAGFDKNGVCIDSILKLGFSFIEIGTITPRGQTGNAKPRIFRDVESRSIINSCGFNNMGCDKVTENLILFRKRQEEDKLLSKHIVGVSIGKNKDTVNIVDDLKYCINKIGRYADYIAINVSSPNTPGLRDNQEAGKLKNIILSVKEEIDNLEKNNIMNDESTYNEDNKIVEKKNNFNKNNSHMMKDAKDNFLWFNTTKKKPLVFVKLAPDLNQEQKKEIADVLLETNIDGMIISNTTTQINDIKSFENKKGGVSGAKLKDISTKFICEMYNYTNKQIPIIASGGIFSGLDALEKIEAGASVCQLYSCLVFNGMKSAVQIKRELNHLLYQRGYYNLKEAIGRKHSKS
Homeobox protein Hox-A13 (Mus musculus), sequence (Q62424 whole entry, looked up): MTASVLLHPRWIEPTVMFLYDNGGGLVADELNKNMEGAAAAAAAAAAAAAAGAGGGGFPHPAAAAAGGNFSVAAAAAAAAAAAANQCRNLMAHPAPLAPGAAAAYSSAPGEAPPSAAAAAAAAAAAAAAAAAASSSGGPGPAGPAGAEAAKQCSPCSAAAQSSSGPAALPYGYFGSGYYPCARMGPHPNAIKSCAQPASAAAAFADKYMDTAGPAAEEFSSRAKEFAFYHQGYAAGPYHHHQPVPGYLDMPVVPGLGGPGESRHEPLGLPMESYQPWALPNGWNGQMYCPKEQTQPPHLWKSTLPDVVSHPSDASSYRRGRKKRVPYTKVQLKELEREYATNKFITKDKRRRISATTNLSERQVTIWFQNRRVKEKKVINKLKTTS

As to `NC(=O)[C@H]1[C@@H]2C(=O)O[C@@H](c3ccccc3)[C@@H](c3ccccc3)N2[C@@H](c2ccc(O)cc2)[C@]12C(=O)Nc1ccc(C#CCCO)cc12`, the z-score is -0.744 in [1]; -0.383 (inactive) in assay [2]; -0.354 (inactive) in assay [3]; -0.0604 (inactive) in assay [5]; -1.03 (inactive) in assay [6]; -0.847 (inactive) in assay [7]. In addition, the z-score in [8] is -1.18 (inactive); in assay [9] it was -0.616; in assay [12], -0.629; in [13], -5.7 (inactive); in assay [14], -0.0158 (inactive); in assay [15], -0.651 (inactive). Besides, the composite z-score in assay [4] was -0.25 (inactive); in assay [10], 0.135; in [11] it was -0.0876 (inactive); in the assay on XIP peptide (Xip251-270), -0.413.
As for `CC(=O)NCCCC[C@@H]1NC(=O)[C@H]2C[C@@H](C(=O)NCCCCCCN(C)C)[C@@H](c3ccc(O)cc3)N2C1=O`, the z-score is -0.666 in [1]; -0.191 (inactive) in [2]; -1.56 (inactive) in assay [3]; -0.0059 (inactive) in [5]; -0.0236 (inactive) in [6]; -1.04 (inactive) in assay [7]. Further, the z-score was -1.53 (inactive) in assay [8]; -1.28 in [9]; -1.01 in assay [12]; -1.9 (inactive) in [13]; 0.0655 (inactive) in assay [14]; 0.0377 (inactive) in [15]. Also, the composite z-score is -0.231 (inactive) in assay [4], 0.217 in assay [10], 1.76 (inactive) in [11] and 0.832 in the assay with XIP peptide (Xip251-270).
`C=CCOC(=O)[C@@H]1[C@H]2C(=O)O[C@H](c3ccccc3)[C@H](c3ccccc3)N2[C@H](c2ccc(OCCOC(=O)[C@H]3C[C@H]4C(=O)N[C@@H](CCCCNC(C)=O)C(=O)N4[C@H]3c3ccc(O)cc3)cc2)[C@@]12C(=O)Nc1ccc(I)cc12`: the z-score is -0.0657 in assay [1]; 1.87 (inactive) in assay [2]; -0.967 (inactive) in assay [3]; 2.56 (inactive) in assay [5]; 2.34 (inactive) in assay [6]; -0.0715 (inactive) in assay [7]. The z-score in assay [8] was -0.649 (inactive); in assay [9], -0.145; in assay [12] it was -1.78; in [13], 0.32 (inactive); in [14] it was 0.293 (inactive); in [15] it was -0.568 (inactive). The composite z-score is 0.626 (inactive) in [4], -0.0566 in assay [10], 0.393 (inactive) in assay [11] and 0.566 in the assay with XIP peptide (Xip251-270).
Consider `O=C1O[C@H](c2ccccc2)[C@H](c2ccccc2)N2[C@H]1[C@@H](C(=O)NC[C@H](O)c1ccccc1)[C@]1(C(=O)Nc3ccc(C#CC4=CCCCC4)cc31)[C@H]2c1ccc(OCCO)cc1`, for which the z-score was 0.0374 in assay [1]; 1.17 (inactive) in assay [2]; -2 (inactive) in assay [3]; 2.05 (inactive) in assay [5]; 3.28 (inactive) in [6]; -0.227 (inactive) in [7]. The z-score in [8] was 0.262 (inactive); in assay [9], -3.18; in [12] it was -0.435; in assay [13], 3.43 (inactive); in assay [14] it was -0.22 (inactive); in assay [15], -0.301 (inactive). Moreover, the composite z-score in [4] is -0.186 (inactive); in assay [10], -0.316; in assay [11] it was 1.21 (inactive); in the assay with XIP peptide (Xip251-270), 0.658.
As for `CC(c1ccccc1)C(O)C1C=CC2C(=O)N(C)C(=O)C2N1N(c1ccccc1)c1ccccc1` (centres undefined), the z-score was -1.22 in assay [1]; -0.0972 (inactive) in [2]; -1.91 (inactive) in assay [3]; 0.419 (inactive) in assay [5]; 0.265 (inactive) in assay [6]; -0.502 (inactive) in assay [7]. Also, the z-score in assay [8] was -0.0284 (inactive); in assay [9], -1.8; in assay [12] it was -0.141; in assay [13], -4.26 (inactive); in assay [14], 0.75 (inactive); in assay [15], -0.173 (inactive). In addition, the composite z-score is -0.0374 (inactive) in [4], -0.0918 in assay [10], 0.0311 (inactive) in assay [11] and -0.62 in the assay with XIP peptide (Xip251-270).
`COc1ccc(CCN2C(=O)[C@@]3(c4ccc([N+](=O)[O-])cc4)CC(=O)N(CC45CC6CC(CC(C6)C4)C5)[C@@H]3c3ccc(CO)cc32)cc1`: the z-score in [1] is 0.214; in assay [2], -0.12 (inactive); in assay [3] it was 0.954 (inactive); in assay [5], 0.298 (inactive); in [6], -0.16 (inactive); in assay [7], 0.307 (inactive). Further, the z-score in assay [8] is 0.241 (inactive); in [9] it was 0.325; in assay [12], -1.07; in [13], -2.14 (inactive); in [14] it was 0.33 (inactive); in [15] it was 0.522 (inactive). Also, the composite z-score in [4] was -25.3 (active); in [10], 0.0325; in [11] it was -0.038 (inactive); in the assay on XIP peptide (Xip251-270) it was 0.93.
Regarding `O=C(NCc1ccccc1)c1ccc(Br)cc1[N+](=O)[O-]`, the z-score in assay [1] was 0.0759; in [2], -2.42 (inactive); in assay [3], 0.0636 (inactive); in assay [5], -0.131 (inactive); in assay [6], -0.465 (inactive); in [7], 0.986 (inactive). The z-score is -0.411 (inactive) in assay [8]; -0.447 in assay [9]; 2.11 in [12]; 0.513 (inactive) in assay [13]; 0.225 (inactive) in [14]; 0.119 (inactive) in assay [15]. The composite z-score was -1.37 (inactive) in [4], -0.127 in assay [10], 0.103 (inactive) in assay [11] and 0.0871 in the assay on XIP peptide (Xip251-270).
With `O=C1OCC=C[C@H]2OC34C=CCN(Cc5ccccc5)C(=O)[C@H]3N(CCO)C(=O)[C@@H]4[C@@H]12` (some centres undefined), the z-score in assay [1] is 1.21; in assay [2] it was -0.999 (inactive); in assay [3], 1.6 (inactive); in [5], 0.317 (inactive); in assay [6] it was -0.77 (inactive); in assay [7], 0.508 (inactive). Moreover, the z-score is 0.186 (inactive) in [8]; 0.894 in [9]; 0.438 in assay [12]; -4.18 (inactive) in assay [13]; 0.373 (inactive) in assay [14]; 0.252 (inactive) in assay [15]. Further, the composite z-score is -0.415 (inactive) in assay [4], -0.16 in assay [10], -0.132 (inactive) in assay [11] and 0.666 in the assay with XIP peptide (Xip251-270).
For `CCCC=C(CCC)[C@@H](NS(=O)(=O)c1ccc(-c2ccccc2)cc1)c1ccc(C(=O)OC)cc1`, the z-score is 0.0252 in assay [1]; 1.72 (inactive) in [2]; 0.303 (inactive) in assay [3]; 2.67 (inactive) in assay [5]; 0.239 (inactive) in assay [6]; -0.811 (inactive) in [7]. The z-score is -0.299 (inactive) in assay [8]; 0.305 in assay [9]; -1.37 in assay [12]; -1.02 (inactive) in [13]; -0.361 (inactive) in assay [14]; -0.761 (inactive) in assay [15]. The composite z-score in assay [4] is -4.09 (inactive); in assay [10], -0.0948; in assay [11] it was 0.046 (inactive); in the assay on XIP peptide (Xip251-270) it was -0.203.

The record behind these values is PubChem BioAssay.
